Reference: the supplement of paper PMC7156485
Structures can show the parent of a compound that is named as a salt.

These compounds were tested on HCC1569 (assay: H1.0 immunofluorescence intensity relative to DMSO (% of DMSO); higher = stronger H1.0 induction, active = 140 or more). Conditions: concentration: 10 µM; 24 h.
Procedure, shortened: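 H1.0 nuclear intensity or cell number is stated as percent of the plate control, based on the median of replicates, and HCC1569 values were smoothed for positional effects. These came from HCC1569 and TDF cells treated with compounds at 10 µM for 24 h at 37 °C in triplicate, then fixed in 3.7% formaldehyde and stained with a rabbit anti-H1.0 antibody, an AlexaFluor 647 secondary and DAPI.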
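Note: TDF is a line of transformed human dermal fibroblasts of mesenchymal origin.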

H1.0 immunofluorescence intensity, active:
Cc1cnc(Nc2ccc(N3CCN(C)CC3)cc2)nc1Nc1cccc(S(=O)(=O)NC(C)(C)C)c1 174
O=C1Nc2ccccc2C1=Cc1c(Cl)[nH]c2ccccc12 [Cdk1 Inhibitor] 143

H1.0 immunofluorescence intensity, inactive:
CCCCCCCCCCCCCCC(F)C(=O)O (centres undefined) [2-Fluoropalmitic acid] 104
CC(C)(C)NCC(O)c1cc(O)cc(O)c1.CC(C)(C)NCC(O)c1cc(O)cc(O)c1.O=S(=O)(O)O (centres undefined) [Terbutaline hemisulfate] 97
COc1cc(-c2oc3cc(O)ccc3c(=O)c2O)ccc1O [Geraldol] 99.4
COc1cc2nc(N3CCN(C(=O)c4ccco4)CC3)nc(N)c2cc1OC.Cl [Prazosin.HCl] 95.8
OCC1OC(n2cnc3c(NC4CC5CCC4C5)ncnc32)C(O)C1O (centres undefined) 91.9
CC(CCc1ccc(O)cc1)NCCc1ccc(O)c(O)c1.Cl (centres undefined) [Dobutamine hydrochloride] 91
Nc1c(C(=O)O)c2nc3c(C(=O)O)cccc3oc-2cc1=O [2-amino-3-oxo-3H-phenoxazine-1,9-dicarboxylic acid] 101
Nc1nc(Cl)nc2c1ncn2C1OC(CO)C(O)C1O (centres undefined) [2-Chloroadenosine] 89
OC(Cn1cncn1)(Cn1cncn1)c1ccc(F)cc1F [Fluconazole] 106
CN(CCOc1ccc(CC2SC(=O)NC2=O)cc1)c1ccccn1.O=C(O)C=CC(=O)O (centres undefined) [Rosiglitazone maleate] 101
CC1CCC2C(C)(CO)C(O)CCC2(C)C12CCC(CO)(CCO)O2 (centres undefined) [Lagochiline] 100
O=C(Nc1ccc(Oc2ccnc3[nH]ccc23)c(F)c1)c1cccn(-c2ccc(F)cc2)c1=O 111
O=C(O)c1cc(=O)c2ccc(Cl)cc2[nH]1 [7-Chlorokynurenic acid] 91
Cn1cnc2c1c(=O)[nH]c(=O)n2C [Theobromine] 95.9
CCCOC(=O)c1c(-c2ccccc2)nc(CC)c(C(=O)SCC)c1CCC 96.3
O=c1onc2cnc3ccccc3n12 106
CN1C2CCC1CC(OC(c1ccccc1)c1ccccc1)C2.CS(=O)(=O)O (centres undefined) [Benztropine mesylate] 97.7
CC(O)C(=O)C1=Nc2c([nH]c(N)nc2=O)NC1 (centres undefined) [Sepiapterin] 99.1
C=C(c1ccc(C(=O)O)cc1)c1cc2c(cc1C)C(C)(C)CCC2(C)C [Bexarotene] 111
CC(O)(P(=O)([O-])O)P(=O)([O-])O [Etidronate] 111
CC(C)=CCC(O)C1=CC(=O)c2c(O)ccc(O)c2C1=O (centres undefined) [Shikonin] 111
COc1ccc2c(c1)c(CC(=O)N1CCOCC1)c(C)n2C(=O)c1ccc(Cl)cc1 [Indomethacin morpholinylamide] 85.5
CNNCc1ccc(C(=O)NC(C)C)cc1 [Procarbazine] 108
CN(c1ncccc1CNc1nc(Nc2ccc3c(c2)CC(=O)N3)ncc1C(F)(F)F)S(C)(=O)=O 118
CC12C=CC(=O)C=C1CCC1C2C(=O)CC2(C)C1CCC2(O)C(=O)CO (centres undefined) [Prednisone] 122
Cl.O=C(O)C1=CCCN(CCON=C(c2ccccc2)c2ccccc2)C1 [NO-711 hydrochloride] 97.9
OC[C@@H](O)[C@H]1NC[C@@H](O)[C@H]1O [1,4-Dideoxy-1,4-imino-D-mannitol hydrochloride] 90.9
Cc1cc(C)c(NC(=O)CC(CC(=O)[O-])c2cccc3ccccc23)c(C(=O)N2CCC3(CCCC3)CC2)c1.[Na+] (centres undefined) 99.8
NC(=O)c1ccc(-c2nc(-c3ccc4c(c3)OCO4)c(-c3ccccn3)[nH]2)cc1 136
O=c1ccc2ccc(O)c(O)c2o1 [7,8-dihydroxy-2H-chromen-2-one] 91
CCN1CCN(c2cc3c(cc2F)c(=O)c(C(=O)O)cn3C2CC2)CC1 [Enrofloxacin] 110
CC(C)=CCC(OC(=O)C=C(C)C)C1=CC(=O)c2c(O)ccc(O)c2C1=O (stereo not drawn) [Shikonin beta,beta-dimethylacrylate] 114
CCN(Cc1ccccc1)C(=O)Cn1c(=O)n(C)c2cnc(-c3ccccc3)nc21 123
CN(CCOc1ccc(NS(C)(=O)=O)cc1)CCc1ccc(NS(C)(=O)=O)cc1 [Dofetilide] 99.5
Cc1ccc(CN2C(=O)S/C(=C\c3ccc(Cl)cc3)C2=O)cc1 97.2
O=C1NC(c2cccc([N+](=O)[O-])c2)=CCN1c1ccccc1O 94.9
Cc1cccc(Nc2ccccc2C(=O)O)c1C [Mefenamic acid] 90.5
